Assay outcomes from PubChem.
This is a sample that favours compounds with a hit; in the whole collection about 1.4% have one here.
LmPK inhibitor: blocks Leishmania mexicana pyruvate kinase activity. Q27686. purified LmPK, Kinase-Glo ATP luminescence, 1 h. Potency, µM (highest dose often 57.5 µM), hits mostly inhibitors. actives 0.37% (n = 290,000). AID 1721
Target sequence (Q27686 whole entry, looked up): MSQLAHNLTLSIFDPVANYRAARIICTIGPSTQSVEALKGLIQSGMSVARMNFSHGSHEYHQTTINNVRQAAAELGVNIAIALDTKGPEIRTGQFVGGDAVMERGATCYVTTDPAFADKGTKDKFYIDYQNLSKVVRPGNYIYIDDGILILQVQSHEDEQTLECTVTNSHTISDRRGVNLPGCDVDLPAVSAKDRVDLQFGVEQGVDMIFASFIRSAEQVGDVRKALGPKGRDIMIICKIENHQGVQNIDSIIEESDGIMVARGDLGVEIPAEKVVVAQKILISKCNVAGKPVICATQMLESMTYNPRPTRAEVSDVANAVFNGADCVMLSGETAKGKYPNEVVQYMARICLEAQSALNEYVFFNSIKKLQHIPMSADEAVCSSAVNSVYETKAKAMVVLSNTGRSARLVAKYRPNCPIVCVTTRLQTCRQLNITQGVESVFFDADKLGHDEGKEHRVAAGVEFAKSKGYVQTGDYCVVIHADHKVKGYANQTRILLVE
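Kinase-Glo luminescence read after 1 h RT reaction of 0.1 nM LmPK with 0.5 mM PEP and 0.1 mM ADP. Activity scaled between uninhibited and enzyme-free controls.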
TbPYK inhibitor: T. brucei pyruvate kinase inhibition; actives 0.12% (n = 410,000); TbPYK enzyme, Kinase-Glo Plus ATP luminescence, 45 min; Potency, µM (doses to about 76.8 µM), actives largely listed as inhibitors; Q57TT1; AID 624173; further: nearly all actives have a fitted effect of over 50% in size
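TbPYK + substrate in 50 mM TEA pH 7.2, 100 mM KCl, 10 mM MgCl2, 0.05% BSA, 0.01% Tween-20; cpd pinned; ADP 130 uM final; 45 min RT; Kinase-Glo Plus 10 min; luminescence endpoint.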
AmpC inh detg: AmpC beta-lactamase inhibition with detergent present. P00811. AmpC hydrolysis of nitrocefin, absorbance 480 nm, 0.01% Triton. Potency, µM (doses to about 114 µM), usual class: inhibitors. actives 0.041% (n = 370,000); further: nearly all actives have a fitted effect of over 25% in size
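20 mM phosphate pH 7.0 + 0.01% (detergent screen) or 0.0001% Triton X-100; 5.3 nM AmpC reagent; cpd preinc 15 min RT; nitrocefin (800 uM stock) to start; A480 q20 s × 4 min; Activity was normalised to no-enzyme and no-compound control wells.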
AmpC inh no detg: blocks E. coli AmpC beta-lactamase in detergent-free assay. P00811. AmpC nitrocefin hydrolysis, absorbance 480 nm, 0.0001% Triton. Potency, µM (series often up to 57.1 µM), hits mostly inhibitors. actives 0.52% (n = 330,000); further: nearly all actives have a fitted effect of over 20% in size
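20 mM phosphate pH 7.0 + 0.01% (detergent screen) or 0.0001% Triton X-100; 5.3 nM AmpC reagent; cpd preinc 15 min RT; nitrocefin (800 uM stock) to start; A480 q20 s × 4 min; Activity was normalised to no-enzyme and no-compound control wells.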
Giardia FBPA inh: blocks Giardia fructose-bisphosphate aldolase activity | A8B2U2 | purified Giardia FBPA | Potency, µM (doses to about 59.6 µM), usual class: inhibitors | actives 0.71% (n = 290,000) | AID 2451; further: nearly all actives have a fitted effect of over 55% in size
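40 nM FBPA preincubated 10 min at RT with compound (up to 57.5 uM final), then substrate plus GAPDH/TPI/NAD/arsenate coupling and diaphorase/resazurin added. Fluorescence read after 20 min at RT, 525/598 nm.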
RE007 growth inh: less growth of the S. pombe RE007 Vpr strain. S. pombe RE007 Vpr strain, BacTiter-Glo ATP luminescence, 24 h. Potency, µM (highest dose often 92.2 µM), usual class: inhibitors. actives 0.21% (n = 360,000); active means well fitted falling curve with a large enough effect; inconclusive means small, poorly fitted or top-dose-only effect; inactive means no such curve, though single readings can be large or run the other way; further: nearly all actives have a fitted effect of over 50% in size
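Fission yeast strain RE007, carrying one chromosomally integrated HIV-1 vpr copy, was seeded at OD 0.01 in PMG+AL medium with 23 nL pinned compound. After 24 h at 30 °C and 99% humidity, viability was read by BacTiter-Glo luminescence.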
A number is an active result; n = inactive; u = inconclusive; x = no result given; [ ] = dose if it differs, or a comment. Unless noted, the call rests on the fitted dose curve; in most records, active means well fitted curve in the direction sought with a large enough effect; inconclusive means small, poorly fitted or top-dose-only effect, or another doubt; inactive means no such curve, though single readings can be large; an effect the other way counts as inactive or inconclusive.

SMILES	LmPK inhibitor	TbPYK inhibitor	AmpC inh detg	AmpC inh no detg	Giardia FBPA inh	RE007 growth inh
CC(C)(C)OC(=O)N[C@@H](Cc1ccccc1)c1nnc(S(=O)(=O)Cc2cccc(F)c2)o1	n	n	25µM	n	n	u
CCc1c(C)sc2c1CCN(Cc1ccc(F)cc1)C2c1ccccc1 (stereo not drawn)	x	n	n	x	x	x
COc1ccc(NC(=O)c2cc3c(=O)n(Cc4cccnc4)ccc3nc2C)c(OC)c1	x	n	n	x	x	x
Cc1ccc2c(c1)CC1(CN2C)C(=O)OC(C)(C)OC1=O	16µM	n	n	n	u	n
Cc1cccc(C(=O)OCC(=O)N2CCCC2=O)c1O	x	n	n	n	x	2µM
CCOc1ccccc1C(=O)N1CC(=O)Nc2ccc(Cl)cc2C1c1ccccc1 (stereo not drawn)	x	n	n	x	x	x
O=C(CSc1nccc(-c2cccs2)n1)Nc1ccc(Cl)cc1	n	n	n	n	n	n
Cc1ccc(NC(=O)COc2ccc(C(=O)c3ccccc3)cc2)c(O)c1	n	n	n	16µM	n	n
CC[C@@H](C)[C@H](NC(=O)OC(C)(C)C)c1nnc(S(=O)(=O)Cc2cc(C)ccc2C)o1	n	n	11µM	u	n	u
O=S(=O)(c1ccc2ccccc2c1)N1CCN(c2ccc(O)cc2)CC1	x	u	x	10µM	x	n
CCOc1ccc(Cn2c(CNS(=O)(=O)c3cccs3)nc3cccnc32)cc1	x	n	n	x	x	x
COc1c(C)cc(S(=O)(=O)Nc2cccc(-c3ccc(N4CCOCC4)nn3)c2)c(C)c1C	x	n	n	x	x	x
Cc1ccc(SCc2[nH]nc3c2C2(CCSCC2)C(C#N)=C(N)O3)cc1	n	n	n	28µM	n	n
COc1ccccc1OCc1n[nH]c(=S)n1Cc1ccccc1	n	4µM	n	n	n	n
COc1ccccc1NS(=O)(=O)c1ccc(C(=O)N2CCCC(C(F)(F)F)C2)cc1 (stereo not drawn)	x	n	n	n	x	n
O=[N+]([O-])c1cccc(-c2nc(-c3ccccn3)no2)c1	u	n	n	n	n	n
COc1cccc(NS(=O)(=O)c2ccc3[nH]cc(C(=O)NCCc4ccccc4)c(=O)c3c2)c1	x	n	n	x	x	x
S=C(Nc1ccc(Cl)cc1)c1nc2ccccc2[nH]1	n	n	n	n	u	6.3µM
Cc1ccc(NC(=S)c2ccccc2)cc1	n	n	n	n	n	n
Cc1ccc2nc(N3CCN(c4cccc(C(F)(F)F)c4)CC3)c3nnnn3c2c1	x	n	n	x	x	x
Brc1ccc(-c2noc(C3CCCCC3)n2)cc1	n	n	n	n	n	n
COc1ccc(S(=O)(=O)N2CCN(C3CC4CCC3C4)CC2)cc1 (stereo not drawn)	n	n	n	n	n	n
C=CCc1cccc2cc(-c3nc4ccc(C(=O)O)cc4[nH]3)c(=O)oc12	x	n	n	x	x	x
COc1cccc(-n2c(/C=C/c3ccc(O)c(O)c3)nc3ccccc3c2=O)c1	n	n	n	18µM	n	n
COc1cc(/C=N/N2CCN(Cc3ccc(C)cc3)CC2)cc(OC)c1O	n	14µM	n	n	n	n
SMILES	LmPK inhibitor	TbPYK inhibitor	AmpC inh detg	AmpC inh no detg	Giardia FBPA inh	RE007 growth inh
Cc1cccc(/C(N)=N/OC(=O)c2ccoc2C)c1	n	n	n	n	n	n
Cc1ccc(C2CC(=O)C(C=NCCN3CCN(C(=S)Nc4ccc(F)cc4)CC3)=C(O)C2)cc1 (stereo not drawn)	n	n	n	n	n	n
Cc1ccc(C(=O)ONc2ccc(N=O)cc2)cc1	10µM	u	n	n	n	5.62µM
CCN1/C(=C/c2ccc3ccccc3[n+]2CC)C=Cc2ccccc21	14µM	32µM	n	n	n	22µM
COc1ccc(CCNC(=O)c2cc(=O)c3cc(C)c(C)cc3o2)cc1OC	x	n	n	x	x	x
c1ccc(-c2noc(C3CCCCC3)n2)nc1	u	n	n	n	n	35µM
Nc1nn(S(=O)(=O)c2cccc3nsnc23)cc1-c1ccc(Br)cc1	n	n	u	20µM	n	n
Cc1ccc(NC(=O)CCCN2C(=O)COc3ccc(C)cc32)c(Cl)c1	x	n	n	x	x	x
